Data on 71 compounds can be found in the supplement of paper PMC11150407.

Counter-ions that a name gives are not always drawn. Screen size: about 2,100 compounds; about 180 (8.6%) showed an effect of 50% or more. The list comes from a sample in which strong results are over-represented; it also holds similar structures and randomly drawn compounds.

This assay deals with MOLM1 and UCSD/AML1 (averaged). In words: cell viability relative to DMSO control (POC); higher = less growth inhibition. The settings on record: 1 µM; 72 h. On the procedure: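 Primary viability screen in the 3q26 EVI1-high AML cell lines MOLM1 and UCSD/AML1 (1.5e3 cells/well, 384-well), compounds at 1 uM for 72 h. ATP CellTiter-Glo read-out given as percent of viable cells over DMSO control (POC), averaged over duplicates. DMSO was the negative control and 5 uM etoposide the positive control. This mapping covers the MicroSource Spectrum and Selleck anticancer libraries (drug names).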
As to `CC(=O)O[C@H]1CC[C@]2(C)C(C[C@@H](OC(C)=O)[C@]3(C)C4=CC(=O)O[C@H](c5ccoc5)[C@@]4(C)CCC23)C1(C)C` (stereo partly drawn) [3-DEOXO-3beta-ACETOXYDEOXYDIHYDROGEDUNIN], the cell viability – broadly, a read-out of living cells in per cent, often relative to untreated cells – amounted to 92.3%.

Take `CC(C)c1cc(-c2n[nH]c(=O)n2-c2ccc3c(ccn3C)c2)c(O)cc1O` [Ganetespib (STA-9090)]: the cell viability was found to be 2.49%.

Turning to `CC(=O)O[C@H]1C[C@@H](O)C(C)(C)[C@@H]2C[C@@H](OC(C)=O)[C@]3(C)[C@H](CC[C@@]4(C)[C@@H](c5ccoc5)OC(=O)[C@H]5O[C@@]534)[C@@]12C`, the cell viability was found to be 104%.

Take `O=c1cc(-c2ccccc2)oc2cc(O)c(O)cc12`: the cell viability turned out to be 96.6%.

Turning to `COc1cc(Nc2ncc3c(n2)-c2ccc(Cl)cc2C(c2c(F)cccc2OC)=NC3)ccc1C(=O)O` [MLN8237 (Alisertib)], the cell viability stood at 49.6%.

Turning to `C=C1[C@H]2CC[C@@]3(C)[C@H](c4ccoc4)OC(=O)C[C@]13O[C@H]1C[C@H](O)C(C)(C)[C@H](CC(=O)OC)[C@]12C` [3-DEOXY-3beta-HYDROXYANGOLENSIC ACID METHYL ESTER], the cell viability came out at 97.7%.

In the case of `C[C@@H]1CC[C@@]2(OC1)O[C@H]1C[C@H]3[C@@H]4CC=C5C[C@@H](O)CC[C@]5(C)[C@H]4CC[C@]3(C)[C@H]1[C@@H]2C`, the cell viability turned out to be 93.7%.

For the compound `O=c1cc(-c2ccc(O)cc2)oc2cc(O[C@@H]3O[C@H](CO)[C@@H](O)[C@H](O)[C@H]3O)cc(O)c12`, the cell viability came to 104%.

Regarding `O=C(O)c1cc2ccccc2[nH]1`, the cell viability is 118%.

For `O=C(O)CCC(=O)c1ccc(-c2ccccc2)cc1`, the cell viability is 93.4%.

Take `O=C(O)CCCc1ccccc1`: the cell viability stood at 90.8%.

For `O=C(O)CCc1nc(-c2ccccc2)c(-c2ccccc2)o1`, the cell viability came out at 45.5%.

Take `C[C@]1(O)C[C@@H](c2nc(-c3ccc4ccc(-c5ccccc5)nc4c3)c3c(N)nccn32)C1` [OSI-906 (Linsitinib)]: the cell viability came to 100%.

For the compound `O=C(Nc1cccc(Cl)c1)Nc1ncc(CCNc2ncnc3ccsc23)s1` [SNS-314 Mesylate], the cell viability amounted to 60%.

On to `CC1(C)[C@@H](O[C@H]2O[C@H](C(=O)O)[C@@H](O)[C@H](O)[C@H]2O[C@@H]2O[C@H](C(=O)O)[C@@H](O)[C@H](O)[C@H]2O)CC[C@]2(C)[C@H]3C(=O)C=C4[C@@H]5C[C@@](C)(C(=O)O)CC[C@]5(C)CC[C@@]4(C)[C@]3(C)CC[C@@H]12`, for which the cell viability was determined as 96.4%.

For the compound `COc1cc(/C=C/C(=O)O)cc(OC)c1OC`, the cell viability came to 118%.

Turning to `COc1cc([C@@H]2c3cc4c(cc3[C@@H](O[C@@H]3O[C@@H]5CO[C@@H](c6cccs6)O[C@H]5[C@H](O)[C@H]3O)[C@H]3COC(=O)[C@H]23)OCO4)cc(OC)c1O` [Teniposide (Vumon)], the cell viability amounted to 12.4%.

Turning to `COc1cc([C@@H]2c3cc4c(cc3[C@@H](O[C@@H]3O[C@@H]5CO[C@@H](c6cccs6)O[C@H]5[C@H](O)[C@H]3O)[C@H]3COC(=O)[C@H]23)OCO4)cc(OC)c1O`, the cell viability is 27.5%.

In the case of `COc1cc([C@@H]2c3cc4c(cc3[C@@H](O[C@@H]3O[C@@H]5CO[C@@H](C)O[C@H]5[C@H](O)[C@H]3O)[C@H]3COC(=O)[C@H]23)OCO4)cc(OC)c1O`, the cell viability was 59.4%.

Consider `C[C@@H]1CC[C@@]2(OC1)O[C@H]1C[C@H]3[C@@H]4CC[C@H]5C[C@@H](O)CC[C@]5(C)[C@H]4CC[C@]3(C)[C@H]1[C@@H]2C`, for which the cell viability worked out at 97.1%.

As for `CCC[C@H](NC(=O)/C(C#N)=C/c1cccc(Br)n1)c1ccccc1`, the cell viability came to 57.8%.

`COc1ccc(C=CC(=O)O)cc1OC`: the cell viability was 106%.

Regarding `CC(=O)c1c(O)cc(O)cc1O`, the cell viability amounted to 106%.

For the compound `O=C(O)C(=O)O.[NH-]C1CCCCC1[NH-].[Pt+2]` (stereo unspecified) [Oxaliplatin (Eloxatin)], the cell viability was 41.3%.

With `O=C(NC1CCCCC1)NC1CCCCC1`, the cell viability came out at 120%.

Take `CC(C)=CCOc1cc2oc(=O)ccc2cc1O`: the cell viability is 98%.

As to `O=c1cc(-c2cc(O)c(O)c(O)c2)oc2cc(O)cc(O)c12`, the cell viability is 106%.

As to `COC(=O)C[C@H]1C2(C)CC34OC5(C)O[C@@]6([C@H](OC(C)=O)C(OC(C)=O)[C@]7(C)C(/C(=C(/O)C(C)C)C(=O)O[C@H]7c7ccoc7)[C@@]6(O5)[C@H](OC(C)=O)[C@@]3(O)C2OC(=O)C(C)C)[C@]14C` (stereo partly specified), the cell viability amounted to 102%.

Turning to `CCCCCCCCCCCCCCCC(=O)OC[C@@H](NC(=O)C(Cl)Cl)[C@H](O)c1ccc([N+](=O)[O-])cc1`, the cell viability came to 96.2%.

`O=C(N[C@H](CO)[C@H](O)c1ccc([N+](=O)[O-])cc1)C(Cl)Cl`: the cell viability was 101%.

Take `O=C(O)CCC(=O)OC[C@@H](NC(=O)C(Cl)Cl)[C@H](O)c1ccc([N+](=O)[O-])cc1`: the cell viability turned out to be 40.2%.

For the compound `C[C@@H]1CC[C@@]23CCC4(C)[C@@](C=CC5[C@@]6(C)CCC(=O)C(C)(C)C6CC[C@]54C)(OC2=O)C3[C@H]1C` (stereo partly specified), the cell viability turned out to be 95.6%.

Consider `Oc1cc(O)c2c(c1)O[C@H](c1cc(O)c(O)c(O)c1)[C@H](O)C2`, for which the cell viability worked out at 97.9%.

On to `COc1ccc2c(c1)OC[C@@H](Cc1ccc(OC)c(OC)c1)[C@@H]2O`, for which the cell viability was found to be 82.3%.

For `CCCCCC/C=C\CCCCCCCc1cccc(O)c1C(=O)O`, the cell viability was 81.2%.

With `CC(=O)O[C@H]1CC[C@@]2(C)[C@H](CC[C@@H]3[C@@H]2CC[C@]2(C)[C@@H]4[C@H](C[C@@H]32)O[C@]2(CC[C@@H](C)CO2)[C@H]4C)C1`, the cell viability came to 94.2%.

Regarding `C=CCNC1=C2C[C@@H](C)C[C@H](OC)[C@H](O)[C@@H](C)/C=C(\C)[C@H](OC(N)=O)[C@@H](OC)/C=C\C=C(/C)C(=O)NC(=CC1=O)C2=O` [17-AAG (Tanespimycin)], the cell viability turned out to be 29.1%.

In the case of `CO[C@H]1/C=C\C=C(/C)C(=O)NC2=CC(=O)C(NCCN(C)C)=C(C[C@@H](C)C[C@H](OC)[C@H](O)[C@@H](C)/C=C(\C)[C@@H]1OC(N)=O)C2=O` [17-DMAG HCl (Alvespimycin)], the cell viability came to 2.31%.

`COC1=C2C[C@@H](C)C[C@H](OC)[C@H](O)[C@@H](C)/C=C(\C)[C@H](OC(N)=O)[C@@H](OC)/C=C\C=C(/C)C(=O)NC(=CC1=O)C2=O` [Geldanamycin]: the cell viability worked out at 0.865%.

Consider `C=C1[C@@H]([C@@]2(C)C=CC(=O)C(C)(C)[C@@H]2CC(=O)OC)CC[C@@]2(C)[C@H](c3ccoc3)OC(=O)[C@H]3O[C@]132`, for which the cell viability stood at 102%.

For `COC1=CC(=O)C=C(OC)C1=O`, the cell viability worked out at 91.5%.

Regarding `COc1cc(OC)c(C(C)=O)c(O)c1C`, the cell viability turned out to be 111%.

Turning to `CN[C@@H](C)C(=O)N[C@H]1CN(C(=O)CC(C)C)CC[C@H]2CC[C@@H](C(=O)NC(c3ccccc3)c3ccccc3)N2C1=O`, the cell viability came to 68.5%.

For `CON`, the cell viability came to 109%.

With `CC(=O)OC/C=C(\C)CC/C=C(\C)CC/C=C(\C)CC/C=C(\C)CC/C=C(\C)CC/C=C(\C)CC/C=C(\C)CC/C=C(\C)CCC=C(C)C`, the cell viability worked out at 106%.

Consider `O=C1C=C2CC3(O)COc4c(ccc(O)c4O)C3=C2C=C1O` (stereo unspecified), for which the cell viability turned out to be 97.6%.

On to `Cc1c2oc3c(C)ccc(C(=O)N[C@@H]4C(=O)N[C@H](C(C)C)C(=O)N5CCC[C@H]5C(=O)N(C)CC(=O)N(C)[C@@H](C(C)C)C(=O)O[C@@H]4C)c3nc-2c(C(=O)N[C@@H]2C(=O)N[C@H](C(C)C)C(=O)N3CCC[C@H]3C(=O)N(C)CC(=O)N(C)[C@@H](C(C)C)C(=O)O[C@@H]2C)c(N)c1=O`, for which the cell viability was 1.96%.

For `Cc1[nH]c(/C=C2\C(=O)Nc3ccc(S(=O)(=O)Cc4c(Cl)cccc4Cl)cc32)c(C)c1C(=O)N1CCC[C@@H]1CN1CCCC1`, the cell viability is 92.1%.

As to `Cc1[nH]c(/C=C2\C(=O)Nc3ccc(S(=O)(=O)N(C)c4cccc(Cl)c4)cc32)c(C)c1C(=O)N1CCN(C)CC1`, the cell viability was determined as 62.8%.

Take `CCN(CC)CCNC(=O)c1c(C)[nH]c(/C=C2\C(=O)Nc3ccc(F)cc32)c1C` [Sunitinib Malate (Sutent)]: the cell viability came to 32.9%.

`CC(=O)Oc1cc(-c2coc3cc(OC(C)=O)c(OC(C)=O)c(OC(C)=O)c3c2=O)cc(OC(C)=O)c1OC(C)=O`: the cell viability came out at 93.9%.

For the compound `CC(=O)O[C@@H]1CC2C(C)(C)[C@H](O)C=C[C@]2(C)C2CC[C@@]3(C)[C@H](c4ccoc4)OC(=O)C4OC43[C@@]21C` (stereo partly specified), the cell viability is 98.8%.

For `O=c1c2ccccc2oc2ccccc12`, the cell viability is 101%.

In the case of `CC(=O)Nc1nc(C)c(-c2ccc(Cl)c(S(=O)(=O)NCCO)c2)s1`, the cell viability came out at 56.6%.

Turning to `Nc1ccccc1NC(=O)c1ccc(CNc2nccc(-c3cccnc3)n2)cc1` [Mocetinostat (MGCD0103)], the cell viability was 4.85%.

For the compound `O=C(CCNNC(=O)c1ccncc1)NCc1ccccc1`, the cell viability was determined as 90.2%.

As to `Nc1ccccc1NC(=O)c1ccc(CNC(=O)OCc2cccnc2)cc1` [Entinostat (MS-275, SNDX-275)], the cell viability was 12.6%.

With `O=C(NCO)c1cccnc1`, the cell viability was found to be 106%.

On to `COc1c2ccoc2c(OC)c2oc(=O)ccc12`, for which the cell viability is 115%.

For `CC(NC(=O)c1ccccc1/N=C/c1c(O)ccc2ccccc12)c1ccccc1` (stereo unspecified) [Sirtinol], the cell viability came to 103%.

For `CCc1cc(C(N)=S)ccn1`, the cell viability came out at 97.8%.

In the case of `CCc1ccc2c(O)c3c(cc2c1C(=O)OC)C(=O)c1c(O)ccc(O)c1C3=O`, the cell viability stood at 102%.

Consider `NC(=O)c1ccc(I)c([N+](=O)[O-])c1` [Iniparib (BSI-201)], for which the cell viability turned out to be 103%.

Consider `C[C@H]1COC2=C1C(=O)C(=O)c1c2ccc2c1CCCC2(C)C`, for which the cell viability is 97.7%.

Turning to `C=C1C(=O)O[C@@H]2C[C@@]3(C)CCC[C@H](C)C3=C[C@H]12`, the cell viability stood at 74%.

Take `COc1cccc(O)c1O`: the cell viability was 110%.

For the compound `C=CCn1c(=O)c2cnc(Nc3ccc(N4CCN(C)CC4)cc3)nc2n1-c1cccc(C(C)(C)O)n1`, the cell viability turned out to be 19.2%.

As to `CO[C@@H](C(=O)N1Cc2[nH]nc(NC(=O)c3ccc(N4CCN(C)CC4)cc3)c2C1)c1ccccc1`, the cell viability stood at 13.4%.

`CC(C(=O)O)[C@H]1CCC2C3CC=C4C[C@@H](O)CC[C@]4(C)C3CC[C@@]21C` (stereo partly drawn) [3beta-HYDROXY-23,24-BISNORCHOL-5-ENIC ACID]: the cell viability was 109%.

Consider `CNCc1ccccc1`, for which the cell viability worked out at 104%.

`C=CC1=C(C)/C(=C/c2[nH]c(Cc3[nH]c(/C=C4\NC(=O)C(C)=C4C=C)c(C)c3CCC(=O)O)c(CCC(=O)O)c2C)NC1=O`: the cell viability was found to be 91.9%.
